Compounds with a hit are over-represented: about 2.1% of the library has one in this group of screens.
BJeLR viability: kills HRASV12-expressing BJeLR cells. inhibition, % (concentration not given with the values). actives 0.17% (n = 300,000). BJeLR (HRASV12) viability, CellTiter-Glo ATP luminescence, 48 h; in the data active = inhibition above about 50%
MazF activator: MazEF (E. coli) toxin RNase activation; P0AE70; FAM/BHQ RNA-DNA oligo cleavage fluorescence, 5 h; activation, % at 20 µM; actives 0.32% (n = 350,000); in the data active = activation above about 50%
Target sequence (P0AE70 whole entry, looked up): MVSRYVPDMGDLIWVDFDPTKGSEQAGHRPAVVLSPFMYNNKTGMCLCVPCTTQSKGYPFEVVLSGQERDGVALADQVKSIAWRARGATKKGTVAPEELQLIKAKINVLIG
PrPC surface inh: reduces human prion protein on the cell surface; P04156; cell surface PrPC, TR-FRET read-out; inhibition, % at 13.8 µM; actives 0.43% (n = 370,000); AID 720596; in the data active = inhibition above about 24%; also: 0% = median of the test wells and 100% = reference compound wells
VHR inh abs: inhibitors of human VHR1 phosphatase (DUSP3). recombinant VHR phosphatase, pNPP absorbance. inhibition, % at 13.3 µM. actives 0.52% (n = 290,000); in the data active = inhibition above about 50%
Target sequence (P51452 whole entry, looked up): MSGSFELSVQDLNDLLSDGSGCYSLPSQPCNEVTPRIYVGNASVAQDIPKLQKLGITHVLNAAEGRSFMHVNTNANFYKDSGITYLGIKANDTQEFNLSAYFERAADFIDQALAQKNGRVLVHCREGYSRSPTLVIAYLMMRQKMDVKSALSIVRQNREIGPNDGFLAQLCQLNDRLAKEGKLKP
PrP UTR inh: inhibition of PrP 5' UTR reporter expression; cell-based PrP 5' UTR mRNA reporter, plate reader; inhibition, % (concentration not given with the values); actives 0.35% (n = 340,000); AID 488862; in the data active = inhibition above about 52%; also: 0 = median of the neutral control wells
PfHsp40 yeast: compounds rescuing yeast from Plasmodium falciparum HSP40 toxicity | growth rescue, % at 12.5 µM | S. cerevisiae expressing PfHsp40, growth rescue, ATP luminescence | actives 0.68% (n = 340,000) | AID 504582; in the data active = growth rescue above about 28%, passing the limit was not always enough;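 also: yeast W303a lacking pdr1 and pdr3 grown in galactose medium; growth measured after three days at 30 °C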
The depositor's hits bear a star; ? = inconclusive; nt = no result shown.

SMILES	BJeLR viability	MazF activator	PrPC surface inh	VHR inh abs	PrP UTR inh	PfHsp40 yeast
CC1CN(C(=O)COC(=O)c2cc(=O)[nH]c3ccccc23)CC(C)O1 (stereo not drawn)	nt	0	1	nt	nt	nt
C/C(=C\CNc1ncnc2nc[nH]c12)CO	-3	8	4	nt	-10	0
O=C(Nc1ccccc1)c1nn(-c2ccccc2)c(=O)cc1C(F)(F)F	-4	381*	4	13	-1	2
Cc1cc(C)n(-c2nc3ccccc3nc2Nc2ccc3[nH]c(=O)[nH]c3c2)n1	-11	234*	3	-8	4	12
O=[N+]([O-])c1ccccc1S(=O)c1ccccc1[N+](=O)[O-]	nt	nt	-9	nt	nt	nt
CCOC(=O)C1CCN(S(=O)(=O)c2c(Cl)ccc3nonc23)CC1	60*	nt	-22	16	-35	0
COc1cc(C(=O)COC(=O)c2ccc3c(c2)OCCO3)cc(OC)c1OC	nt	5	6	nt	nt	nt
COc1ccccc1CN1CCCC(CN(CCN(C)C)C(=O)c2ccc(C)cc2)C1 (stereo not drawn)	-6	12	-11	51*	-2	3
COc1ccc(CC(=O)Nc2ccc(OC)nc2)cc1	2	-2	5	30	-11	-1
CCCCn1cnc2c(c(-c3ccccc3)c(-c3ccccc3)n2Cc2ccco2)c1=N	62*	20	-11	0	nt	nt
O=C(Nc1ccc(C2=NCCN2)cc1)c1ccc(C(=O)Nc2ccc(C3=NCCN3)cc2)c(Cl)c1	-13	-17	1	36	-18	234*
Cc1cn([C@H]2C[C@H](O)[C@@H](CNC(=O)[C@H](N)C3CC3)O2)c(=O)[nH]c1=O	nt	0	1	nt	nt	nt
Cc1ccc(CONC(=O)c2ccc([N+](=O)[O-])cc2)cc1	nt	0	2	nt	-9	38*
CC(C(=O)NCc1cccnc1)c1ccc([N+](=O)[O-])cc1 (stereo not drawn)	-9	-3	-16	52*	-16	-1
Cc1cccc2cc3c(N)c(C#N)sc3nc12	-4	92*	-8	8	-22	?
COC(=O)N(C)C[C@H]1OCc2cn(nn2)CCCC(=O)N([C@H](C)CO)C[C@@H]1C	nt	nt	10	nt	nt	nt
CCC[C@H]1[C@@H](NS(=O)(=O)c2ccccc2[N+](=O)[O-])CC[C@@]23CCCN2C(=O)CCC[C@@H]13	nt	nt	-5	nt	nt	nt
O=C(Cc1ccsc1)Nc1ccc2c(c1)OCO2	nt	-3	-6	nt	-17	0
CC(=O)N1c2ccc(S(=O)(=O)N3CCCC(C(=O)Nc4ccc(C)cc4)C3)cc2CC1C (stereo not drawn)	nt	nt	5	nt	nt	nt
COc1cccc(/C(O)=C2/C(=O)C(=O)N(CCN3CCOCC3)C2c2cccs2)c1 (stereo not drawn)	3	-7	3	53*	-28	-1
Cc1ccc(CCNC(=O)CSCc2ccc(F)cc2)cc1	-5	0	2	40	-7	-1
c1ccc(-c2nnc(-c3ccncc3)nc2-c2ccccc2)cc1	4	-4	-6	-19	-24	-1
Cc1cc(C(=O)O[C@@H]2CCC[C@@]3(C(=O)N(Cc4ccccc4)c4ccccc43)[C@H]2NC(=O)CCc2ccccc2)no1	nt	nt	8	nt	nt	nt
CN(C)S(=O)(=O)c1cccc(C(=O)N/N=C\c2ccccc2)c1	nt	nt	0	nt	nt	nt
CCc1nn(C(C)C(=O)N2CCN(c3ccc(OC)cc3)CC2)c(=O)c2cc3occc3n12 (stereo not drawn)	19	3	7	1	-12	112*
SMILES	BJeLR viability	MazF activator	PrPC surface inh	VHR inh abs	PrP UTR inh	PfHsp40 yeast
CC(C)C(=O)NNC(=O)CC(=O)Nc1ccccc1C(=O)O	-12	-2	6	8	-20	40*
Cc1csc(NC(=O)c2nc(-c3ccccc3)n(-c3ccccc3)n2)n1	-1	8	-2	24	-17	0
Nc1c(Cl)cc(-c2[nH]c3cc(C(=O)NCCO)ccc3c(=O)c2O)cc1Cl	9	-31	-1	24	-26	43*
COc1cc(NC(=O)COC(=O)CNC(=O)C23CC4CC(CC(C4)C2)C3)cc(OC)c1	nt	4	3	nt	-15	0
CCOC(=O)CSc1nc2ccccc2c(=O)[nH]1	5	6	5	2	-64	-1
O=C(COC(=O)c1ccc([N+](=O)[O-])o1)Nc1ncc(Cl)cc1Cl	nt	5	-20	nt	-24	49*
COc1ccccc1NC(=O)Nc1nnc([C@@H]2C[C@H](O)[C@@H](CO)O2)s1	nt	nt	4	nt	nt	nt
Cc1ccc(NC(=O)C2CC(=O)N/C(=N/N=C/c3ccco3)S2)cc1 (stereo not drawn)	-3	5	-4	58*	-20	0
Cc1cccc(NC(=O)COC(=O)c2ccccc2SCC(=O)N2CCCC2)c1	-10	0	4	24	-8	1
CCOc1ccccc1NC(=O)Cn1cnc2c(cnn2-c2ccc(C)c(C)c2)c1=O	-5	162*	-4	14	-11	-1
CC1CCN(S(=O)(=O)c2ccc(C(=O)NNC(=O)C3CC3)cc2)CC1	2	-19	1	30	-5	124*
CCOc1cccc2sc(N(CCCN(C)C)C(=O)c3ccc(S(=O)(=O)N4CCc5ccccc5C4)cc3)nc12	-2	50*	-23	4	6	12
NC(=O)c1c(N)[nH]c(C(=O)c2ccccc2)c1-c1ccc(Br)cc1	nt	nt	-5	nt	nt	nt
COc1cc(C(O)c2nc(-c3cccc(F)c3)cs2)ccc1F (stereo not drawn)	nt	nt	-1	nt	nt	nt
Oc1ccc(Cl)cc1-c1cc(-c2ccccc2)n[nH]1	0	21	-3	19	-7	1
Nc1nc2c(ncn2[C@@H]2O[C@H](CNC(=O)[C@H](N)Cc3cncn3COCc3ccccc3)[C@@H](O)[C@H]2O)c(=O)[nH]1	nt	nt	-4	nt	nt	nt
O=[N+]([O-])c1ccc(N=Nc2c(Cl)cc(O)cc2Cl)cc1	102*	3	-25	9	nt	175*
CC(C)C1CC(CCNCc2ccc(N(C)C)cc2)(c2ccccc2)CCO1 (stereo not drawn)	-2	27	0	40	12	0
CC(C)c1ccc(NC2CCCN(C(=O)CCN3CCOCC3)C2)cc1 (stereo not drawn)	8	10	3	51*	-23	-1
Cc1ccc(S(=O)(=O)N2C[C@H]3C(=O)C[C@@H]4C(=O)N(c5ccccc5)C(=O)[C@@H]4[C@@H]3C[C@H]2c2cccc(Cl)c2)cc1	nt	nt	-7	nt	nt	nt
O=C(NNc1ccc([N+](=O)[O-])cc1)c1ccccc1F	nt	-3	-12	38	-27	32*
CC(C)CN1C(=O)N(c2ccc(Cl)cc2)C(C)(O)CC1(C)C (stereo not drawn)	-9	-1	9	-7	-20	-1
CCCCn1c(SCC(=O)NCc2ccco2)nc2c1c(=O)n(C)c(=O)n2C	2	5	3	9	-19	45*
COc1ccc(-c2cc(C(=O)N3CCN(S(=O)(=O)c4ccccc4)CC3)[nH]n2)cc1	2	11	-4	17	-20	1
O=C(O)c1nn(-c2ccccc2C(F)(F)F)cc1O	-12	13	9	21	-27	15
O=S(=O)(CC(O)(c1ccccc1)c1ccccc1)CC(O)(c1ccccc1)c1ccccc1	nt	69*	-2	nt	-15	-1

Screens: PubChem BioAssay, several laboratories
